{"source": "PubChem BioAssay (NCI)", "assay": "NCI Yeast Anticancer Drug Screen. Data for the wt1 strain (AID 149);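 further: 0% = growth of vehicle-treated wt1 cultures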", "conditions": "S. cerevisiae wt1 strain (SPY 50644) growth inhibition, hits give high values", "method": "Growth inhibition of yeast strains with defined genetic alterations is measured as a screen for potential anti-cancer activity. Selected strains with alterations in DNA damage repair or cell cycle control were exposed to compounds and growth inhibition was measured relative to vehicle treated controls. The strain used in this assay is wt1", "note": "About 79,000 compounds went through this panel and 15% of them were active in at least one assay; those are over-represented in the sample as a whole. Values without a mark were called inactive. Activity calls are given as the source filed them. No stated cut-off is given here; in the data, active means growth inhibition above about 70%; inactive means the rest."}
{"compound": "CCOC(=O)c1[nH]c2cccc3c2c1CC(Br)C3=O", "note": "(stereo not given)", "values": [{"measurement": "growth inhibition", "setting": "at 1.2 µM", "value": -23, "unit": "%"}, {"measurement": "growth inhibition", "setting": "at 3.7 µM", "value": -5, "unit": "%"}, {"measurement": "growth inhibition", "setting": "at 11.0 µM", "value": -3, "unit": "%"}, {"measurement": "growth inhibition", "setting": "at 33.0 µM", "value": 19, "unit": "%"}, {"measurement": "growth inhibition", "setting": "at 100.0 µM", "value": 60, "unit": "%"}]}
{"compound": "Cc1[nH]nc(C(F)(F)F)c1N=NN(C)C", "values": [{"measurement": "growth inhibition", "setting": "at 1.2 µM", "value": -4, "unit": "%"}, {"measurement": "growth inhibition", "setting": "at 3.7 µM", "value": 37, "unit": "%"}, {"measurement": "growth inhibition", "setting": "at 11.0 µM", "value": 46, "unit": "%"}, {"measurement": "growth inhibition", "setting": "at 33.0 µM", "value": "99% (active)"}, {"measurement": "growth inhibition", "setting": "at 100.0 µM", "value": "99% (active)"}]}
{"compound": "NCC(O)CSCc1ccc(Cl)cc1", "note": "(stereo not given)", "values": [{"measurement": "growth inhibition", "setting": "at 1.2 µM", "value": -3, "unit": "%"}, {"measurement": "growth inhibition", "setting": "at 3.7 µM", "value": -5, "unit": "%"}, {"measurement": "growth inhibition", "setting": "at 11.0 µM", "value": -3, "unit": "%"}, {"measurement": "growth inhibition", "setting": "at 33.0 µM", "value": -3, "unit": "%"}, {"measurement": "growth inhibition", "setting": "at 100.0 µM", "value": 0, "unit": "%"}]}
{"compound": "Cc1c(N=Nc2ccc(Cl)cc2)c(C)n(C2OC(CO)C(O)C(O)C2O)c(=S)c1C#N", "note": "(stereo not given)", "values": [{"measurement": "growth inhibition", "setting": "at 1.2 µM", "value": 1, "unit": "%"}, {"measurement": "growth inhibition", "setting": "at 3.7 µM", "value": 2, "unit": "%"}, {"measurement": "growth inhibition", "setting": "at 11.0 µM", "value": 3, "unit": "%"}, {"measurement": "growth inhibition", "setting": "at 33.0 µM", "value": 9, "unit": "%"}, {"measurement": "growth inhibition", "setting": "at 100.0 µM", "value": 24, "unit": "%"}]}
{"compound": "Cn1c(COc2ccc(/C=N/NC(=O)CCC(=O)N/N=C/c3ccc(OCc4c[n+]5ccccc5n4C)cc3)cc2)c[n+]2ccccc12", "values": [{"measurement": "growth inhibition", "setting": "at 1.2 µM", "value": 6, "unit": "%"}, {"measurement": "growth inhibition", "setting": "at 3.7 µM", "value": 7, "unit": "%"}, {"measurement": "growth inhibition", "setting": "at 11.0 µM", "value": 11, "unit": "%"}, {"measurement": "growth inhibition", "setting": "at 33.0 µM", "value": 12, "unit": "%"}, {"measurement": "growth inhibition", "setting": "at 100.0 µM", "value": "81% (active)"}]}
{"compound": "CC(O)CN1C(=O)c2cccc3cc([N+](=O)[O-])cc(c23)C1=O", "note": "(stereo not given)", "values": [{"measurement": "growth inhibition", "setting": "at 1.2 µM", "value": -7, "unit": "%"}, {"measurement": "growth inhibition", "setting": "at 3.7 µM", "value": 5, "unit": "%"}, {"measurement": "growth inhibition", "setting": "at 11.0 µM", "value": 1, "unit": "%"}, {"measurement": "growth inhibition", "setting": "at 33.0 µM", "value": -3, "unit": "%"}, {"measurement": "growth inhibition", "setting": "at 100.0 µM", "value": 0, "unit": "%"}]}
{"compound": "[O-]c1c2cc(-[n+]3c(-c4ccccc4)cc(-c4ccccc4)cc3-c3ccccc3)cc1COCCOCCOCCOCCOC2", "values": [{"measurement": "growth inhibition", "setting": "at 1.2 µM", "value": 3, "unit": "%"}, {"measurement": "growth inhibition", "setting": "at 3.7 µM", "value": -6, "unit": "%"}, {"measurement": "growth inhibition", "setting": "at 11.0 µM", "value": -6, "unit": "%"}, {"measurement": "growth inhibition", "setting": "at 33.0 µM", "value": -7, "unit": "%"}, {"measurement": "growth inhibition", "setting": "at 100.0 µM", "value": 35, "unit": "%"}]}
{"compound": "O=C(Nc1ccn(C2CC(O)C(COC(c3ccccc3)(c3ccccc3)c3ccccc3)O2)c(=O)n1)c1ccccc1", "note": "(stereo not given)", "values": [{"measurement": "growth inhibition", "setting": "at 1.2 µM", "value": -40, "unit": "%"}, {"measurement": "growth inhibition", "setting": "at 3.7 µM", "value": -22, "unit": "%"}, {"measurement": "growth inhibition", "setting": "at 11.0 µM", "value": "94% (active)"}, {"measurement": "growth inhibition", "setting": "at 33.0 µM", "value": "94% (active)"}, {"measurement": "growth inhibition", "setting": "at 100.0 µM", "value": "89% (active)"}]}
